In PubChem BioAssay (NCI) one finds growth data, which are given here for eight compounds.

Assay in all cases: NCI-60 one-dose screen, 48 h (100 = growth as untreated, 0 = no growth, -100 = all killed)
Common to all, as to details: 10 µM unless noted

The test system of test [1] is SK-MEL-2 melanoma.
In test [2] the test system is EKVX NSCLC.
The test system of test [3] is SN12C renal.
Test [4] has as its system UO-31 renal.
The subject of test [5] is TK-10 renal.
Test [6] deals with ACHN renal.
Test [7] deals with CAKI-1 renal.
Test [8] relates to A498 renal.
For test [9], the system named is CCRF-CEM leukemia.
Test [10] has as its system MOLT-4 leukemia.
Test [11] deals with SR leukemia.
The test system of test [12] is RPMI-8226 leukemia.
In test [13] the test system is OVCAR-8 ovarian.
Test [14] deals with OVCAR-5 ovarian.
For test [15], the system named is OVCAR-4 ovarian.
Test [16] deals with SK-OV-3 ovarian.
Test [17] concerns OVCAR-3 ovarian.
Test [18] relates to HS 578T breast.
Test [19] has as its system IGROV1 ovarian.
In test [20] the test system is NCI/ADR-RES ovarian.

Compounds without any hit were thinned out: in the full panel of roughly 83,000, 20% have a hit.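 Step 1: grow cells in 96-well plates. Step 2: add test compound at a single concentration. Step 3: incubate 48 h. Step 4: record percent growth.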 Unmarked numbers belong to inactive results. Active and inactive are the calls of the source. Rule for the calls: active = growth percent below 10; inactive = the rest.

Consider `O=[N+]([O-])c1cc([N+](=O)[O-])c(N2CCCC2)cc1NN=C(c1ccc(O)cc1)c1ccc(O)cc1`, for which the growth was -47.6% (active) in test [1]; 90.5% in test [2]; 128% in test [3]; -78.1% (active) in test [4]; 131% in [5]; 46.9% in [6]. The growth was 91.9% in test [7]; 122% in test [8]; 55.3% in [9]; 57.3% in test [10]; 77.1% in test [11]; 82.2% in [12]. Further, the growth in test [13] was -45.4% (active); in test [14], 38.2%; in test [15], 81.6%; in test [16] it was 39.9%; in [17], 89.8%; in [18], 137%.

As for `O=c1c2ccccc2c2nccn2c2cc(Cl)ccc12`, the growth in test [1] was 81.5%; in test [2] it was 83.2%; in test [3] it was 112%; in test [4], 70.7%; in test [5] it was 137%; in [6], 138%. The growth was 75.2% in [7]; 77.9% in test [8]; 34% in [9]; -54.9% (active) in test [10]; 11% in test [11]; 64.8% in test [12]. The growth in test [13] is 75.3%; in test [14], 53.2%; in test [15], 81.5%; in test [16], 113%; in test [19], 61.7%; in test [17], 99.1%. Further, the growth in test [18] was 77.1%; in test [20] it was 57.5%.

For `Fc1ccccc1C1c2ccccc2-c2nccn21` (centres undefined), the growth in test [1] is 99.5%; in test [2], 96.1%; in [3] it was 97.1%; in [4], 93.7%; in test [5], 97.4%; in test [6] it was 112%. The growth in test [7] was 66.5%; in test [8], 90.9%; in test [9], 96.9%; in test [10], 87.4%; in test [11], 78.1%; in test [12], 80.3%. Further, the growth was 95.8% in [13]; 96.3% in [14]; 90% in [15]; 109% in test [16]; 79.6% in test [19]; 96.7% in test [17]. The growth was 98.8% in [18] and 93.5% in [20].

Turning to `COc1ccc(NS(=O)(=O)N2CCCCC2)cc1`, the growth was 99.1% in test [1]; 115% in test [2]; 93% in test [3]; 76.4% in test [4]; 102% in [5]; 104% in [6]. For the same compound, the growth in test [7] is 103%; in [8] it was 80%; in test [9], 89.6%; in [10] it was 99.8%; in [11], 95.3%; in [12] it was 102%. Further, the growth in test [13] was 105%; in [14], 117%; in test [15] it was 125%; in test [16], 99.6%; in test [17], 107%; in test [18] it was 108%.

With `COc1cccc(/C=N/Nc2nc3ccccc3s2)c1OC`, the growth in test [1] is 81%; in test [2] it was 95.7%; in test [3] it was 102%; in [4], 85.1%; in [5] it was 64.8%; in [6] it was 79.7%. Besides, the growth in test [7] is 78.8%; in test [8] it was 121%; in test [9], 77%; in test [10], 74.4%; in test [11], 45.9%; in test [12] it was 74.8%. The growth in [13] is 76.5%; in [14], 97.7%; in test [15], 92.2%; in test [16], 78.5%; in test [17] it was 98.3%; in test [18] it was 97.9%.

Consider `CCN(CC)CCSc1ncnc2c1cnn2-c1ccc(S(N)(=O)=O)cc1`, for which the growth is 96.5% in test [1]; 86.8% in [2]; 89.5% in [3]; 87.7% in test [4]; 103% in test [5]; 92.2% in [6]. The growth in [7] was 7.74% (active); in test [8], 92%; in test [9], 88.4%; in [10], 85.6%; in [11] it was 57%; in test [12], 98.2%. Besides, the growth is 83.5% in test [13]; 112% in [14]; 106% in [15]; 108% in test [16]; 96.5% in test [19]; 84.4% in test [17]. Moreover, the results for the growth in [18] and in [20] were 103% and 85.2%, respectively.

Regarding `CC(NC(=O)Oc1cccc2ccccc12)c1ccccc1` (centres undefined), the growth in [1] is 107%; in [2], 107%; in test [3], 97.4%; in test [4], 61.1%; in test [5], 105%; in test [6] it was 98.9%. Also, the growth in test [7] is 121%; in [8] it was 106%; in test [9] it was 72%; in [10], 68.9%; in test [11], 90.8%; in test [12], 109%. Also, the growth is 96.9% in test [13]; 123% in [14]; 97.4% in test [15]; 111% in [16]; 116% in test [19]; 103% in test [17]. Also, the growth in test [18] is 107%; in [20], 97.6%.

Regarding `CC1=C([Se]CC(OC(=O)[C@@H](CSSC(C)(C)C)NC(=O)C(C)(C)C)C(=O)NCCCCCC(=O)OCc2ccccc2)C(=O)c2ccccc2C1=O` (some centres undefined), the growth in test [1] is -24.2% (active); in test [2], -24.2% (active); in test [3] it was 2.42% (active); in test [4], -78.5% (active); in [5] it was -29.3% (active); in test [6], -10.9% (active). The growth in test [7] is -19.3% (active); in test [8] it was -5.18% (active); in test [9], 3% (active); in test [10], 5.23% (active); in [11] it was 29.2%; in [12], -11% (active). The growth in test [13] is 8.55% (active); in test [14], -28.7% (active); in [15], 14.5%; in test [16] it was -17.5% (active); in test [19], -60.9% (active); in [17] it was 1.96% (active). The values for the growth in [18] and in test [20] were 13.6% and -12.4% (active), respectively.
